# Measured values taken from PubChem BioAssay.
# Legend:
# [1] = biological target: PEG-3 (UniProt Q6IN02); assay: Peg3 promoter luciferase inhibitors, potency, dose response, cell-based, HeLa, CREF/GAPDH counter-screen panel (AID 624167); settings: CREF/GAPDH counter-screens; HeLa PEG-Prom luciferase reporter, overnight, run 1, dose range 1, at 100 µM (top of the series) unless noted
# [2] = biological target: PEG-3 (UniProt Q6IN02); assay: as above; settings: CREF/GAPDH counter-screens; HeLa PEG-Prom luciferase reporter, overnight, run 2, dose range 1, at 100 µM (top of the series) unless noted
# [3] = test system: Rat fibroblasts (CREF); assay: as above; settings: CREF/GAPDH counter-screens; run 1, dose range 1, at 100 µM (top of the series)
# [4] = test system: Rat fibroblasts (CREF); assay: as above; settings: CREF/GAPDH counter-screens; run 2, dose range 1, at 100 µM (top of the series)
# [5] = inhibitors of PAF-induced NFkB signaling in CF airway cells, dose response, cell-based, uHTS hits, panel, cytotoxicity readout (AID 624344); settings: CF bronchial epithelial cells, PAF-induced NFkB reporter inhibition, with PAF, run 1; at 79 µM (top of the series) unless noted
# [6] = as above; settings: CF bronchial epithelial cells, PAF-induced NFkB reporter inhibition, with PAF, run 2; at 79 µM (top of the series) unless noted
# [7] = biological target: Tumor necrosis factor receptor superfamily member 10B (Homo sapiens) (UniProt O14763); assay: caspase-8 TRAIL sensitization, hit retest, confirmation, cell-based, NB7+caspase-8, with/without TRAIL, luminescence panel (AID 651596); settings: NB7 neuroblastoma + caspase-8, TRAIL sensitization, luminescence viability, with TRAIL, mean of runs, at 10 µM, stronger effect = higher value
# [8] = as above; settings: NB7 neuroblastoma + caspase-8, without TRAIL, luminescence viability, without TRAIL, mean of runs, at 10 µM
# [9] = biological target: Tumor necrosis factor receptor superfamily member 10B (Homo sapiens) (UniProt O14763); assay: TRAIL sensitizers in caspase-8 expressing neuroblastoma cells, dose response, NB7 cells plus caspase-8, luminescence, panel (AID 652002); settings: NB7 neuroblastoma +caspase-8, TRAIL sensitization, luminescence viability, NB7+Caspase-8, with TRAIL, run 1; at 12.5 µM (top of the series)
# [10] = biological target: Tumor necrosis factor receptor superfamily member 10B (Homo sapiens) (UniProt O14763); assay: as above; settings: NB7 neuroblastoma +caspase-8, TRAIL sensitization, luminescence viability, NB7+Caspase-8, with TRAIL, run 2; at 12.5 µM (top of the series)
# [11] = as above; settings: NB7 neuroblastoma +caspase-8, no TRAIL, compound-alone cytotoxicity counter-screen, luminescence viability, NB7+Caspase-8, run 1; at 12.5 µM (top of the series) unless noted
# [12] = as above; settings: NB7 neuroblastoma +caspase-8, no TRAIL, compound-alone cytotoxicity counter-screen, luminescence viability, NB7+Caspase-8, run 2; at 12.5 µM (top of the series) unless noted
# Chain of Tumor necrosis factor receptor superfamily member 10B (Homo sapiens) (O14763 whole entry, looked up): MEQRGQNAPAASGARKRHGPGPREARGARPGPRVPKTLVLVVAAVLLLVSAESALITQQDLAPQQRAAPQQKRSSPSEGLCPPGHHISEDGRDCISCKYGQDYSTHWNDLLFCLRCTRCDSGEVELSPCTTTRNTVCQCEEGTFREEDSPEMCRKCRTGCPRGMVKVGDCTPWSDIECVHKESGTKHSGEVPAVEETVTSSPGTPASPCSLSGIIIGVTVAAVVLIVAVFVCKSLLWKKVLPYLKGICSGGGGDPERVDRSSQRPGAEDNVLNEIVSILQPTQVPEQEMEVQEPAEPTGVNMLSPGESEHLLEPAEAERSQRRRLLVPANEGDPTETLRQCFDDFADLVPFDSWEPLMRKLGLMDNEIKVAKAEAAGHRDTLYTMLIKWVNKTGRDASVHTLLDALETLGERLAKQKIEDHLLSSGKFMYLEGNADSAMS
# Chain of PEG-3 (Q6IN02 whole entry, looked up): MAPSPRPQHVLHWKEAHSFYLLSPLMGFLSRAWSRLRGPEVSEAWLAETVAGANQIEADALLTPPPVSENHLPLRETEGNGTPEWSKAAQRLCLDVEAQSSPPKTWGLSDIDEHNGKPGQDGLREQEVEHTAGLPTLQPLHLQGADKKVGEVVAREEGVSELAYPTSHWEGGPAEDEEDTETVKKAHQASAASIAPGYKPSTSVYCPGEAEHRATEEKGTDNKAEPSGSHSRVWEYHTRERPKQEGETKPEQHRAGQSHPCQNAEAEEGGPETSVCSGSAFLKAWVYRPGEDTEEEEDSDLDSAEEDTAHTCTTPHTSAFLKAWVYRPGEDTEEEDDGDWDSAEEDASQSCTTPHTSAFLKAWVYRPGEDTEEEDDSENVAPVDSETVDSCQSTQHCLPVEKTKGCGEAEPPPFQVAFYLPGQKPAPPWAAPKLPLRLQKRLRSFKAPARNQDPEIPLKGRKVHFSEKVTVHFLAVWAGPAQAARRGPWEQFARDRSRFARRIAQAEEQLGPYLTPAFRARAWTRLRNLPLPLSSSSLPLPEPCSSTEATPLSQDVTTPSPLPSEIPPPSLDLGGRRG
structure (smiles),measurement,setting,value
CCCCCN1C=CC(=C2C(=O)c3ccccc3C2=O)C=C1,inhibition,[1],102%
same,inhibition,[2],99.1%
same,inhibition,[3],98.2%
same,inhibition,[4],98.3%
COc1ccccc1Nc1nc(-c2sc(NC(=O)c3ccco3)nc2C)cs1,inhibition,[1],38%
same,inhibition,[2],52.5%
same,inhibition,[3],35.4%
same,inhibition,[4],40.3%
COC(=O)C1C=CC(OC2OC(COC(C)=O)C(OC(C)=O)C(OC(C)=O)C2OC(C)=O)n2c(=O)n(-c3ccccc3)c(=O)n21 (configuration not stated),inhibition,[1],99.8%
same,inhibition,[2],98.3%
same,inhibition,[3],98.1%
same,inhibition,[4],99.1%
Cc1cc(/C=N/Nc2ncnc(N)c2[N+](=O)[O-])c(C)n1-c1ccccc1,inhibition,[1],93.6%
same,inhibition,[2],87%
same,inhibition,[3],91.1%
same,inhibition,[4],93.5%
O=C(Nc1cc(S(=O)(=O)N2CCOCC2)ccc1Cl)c1cc([N+](=O)[O-])ccc1Cl,inhibition,[1],98.9%
same,inhibition,[2],98.9%
same,inhibition,[3],85.8%
same,inhibition,[4],98.1%
O=C(OCC(F)(F)F)c1cccc(COc2ccc3ccccc3c2)c1,inhibition,[1],96.5%
same,inhibition,[2],92.4%
same,inhibition,[3],86.6%
same,inhibition,[4],85.7%
Cc1ccc(NC(=S)NC(=O)c2ccc(F)cc2)cc1S(=O)(=O)Nc1ccccc1Cl,inhibition,[1],70.7%
same,inhibition,[2],36.1%
same,inhibition,[3],-12%
same,inhibition,[4],91.7%
O=C(CCl)N1c2ccccc2Sc2ccc3ccccc3c21,inhibition,[1],99.4%
same,inhibition,[2],101%
same,inhibition,[3],99.4%
same,inhibition,[4],99.6%
CN(C)c1c([N+](=O)[O-])cc(N2C(=O)C=CC2=O)cc1[N+](=O)[O-],inhibition,[1],102%
same,inhibition,[2],102%
same,inhibition,[3],101%
same,inhibition,[4],100%
Cc1ccc(/C=C2\SC(=S)N(CCCC(=O)NNC(=O)c3ccccc3O)C2=O)cc1,inhibition,[1],81.6%
same,inhibition,[2],73.5%
same,inhibition,[3],10.1%
same,inhibition,[4],11%
CC(C)CCCCCCCCCCCCC(=O)NCC(=O)NC1C(O)C(O)C(Nc2ncnc3nc[nH]c23)OC1C(O)CO (configuration not stated),inhibition,[1],102%
same,inhibition,[2],98.2%
same,inhibition,[3],99.5%
same,inhibition,[4],9.65%
CCCC(=O)NC(c1ccc(C)cc1)c1ccc2cccnc2c1O (configuration not stated),inhibition,[1],96.2%
same,inhibition,[2],83.5%
same,inhibition,[3],3.2%
same,inhibition,[4],23.3%
CN(C)c1ccc(/C=C2\SC(=O)N(CCc3nnc(N)s3)C2=O)cc1,inhibition,[1],62%
same,inhibition,[2],77.4%
same,inhibition,[3],83%
same,inhibition,[4],82.3%
O=[N+]([O-])c1ccc(-c2ccc(/C=N/Nc3nc(NCc4ccccc4)nc(N4CCOCC4)n3)o2)cc1,inhibition,[1],99.5%
same,inhibition,[2],91.5%
same,inhibition,[3],97.5%
same,inhibition,[4],96.9%
COc1cccc(OC)c1C(=O)Nc1cc(C)nn1-c1nc2ccccc2[nH]1,inhibition,[5],111%
same,inhibition,[6],101%
CC(=O)Nc1ccc(NC(=O)c2nc(S(=O)(=O)Cc3cccc(C)c3)ncc2Cl)cc1,inhibition,[5],76.1%
same,inhibition,[6],85.4%
COc1ccc(/C=N/Nc2nncc3ccccc23)cc1,inhibition,[1],92.6%
same,inhibition,[2],95.4%
same,inhibition,[3],97.8%
same,inhibition,[4],98.9%
same,activity,[7],97.3%
same,activity,[8],97%
N/C(=N\OC(=O)c1ccccc1)C(C(=O)NOC(=O)c1ccccc1)C1CCCCC1 (configuration not stated),inhibition,[1],98.8%
same,inhibition,[2],102%
same,activity,[7],97.6%
same,activity,[8],94.9%
O=C1CCCCC1Sc1nnc(-c2ccc3c(c2)OCO3)o1 (configuration not stated),inhibition,[1],98.4%
same,inhibition,[2],95%
same,inhibition,[3],95%
same,inhibition,[4],94.3%
same,activity,[7],48.4%
same,activity,[8],35.9%
same,"activity, % sensitization",[9],19.6%
same,"activity, % sensitization",[10],16.8%
same,"activity, % sensitization",[11],29.8%
same,"activity, % sensitization",[12],21.7%
Cc1csc(NC(=O)c2ccc(N3CCCC3=O)cc2)n1,inhibition,[1],88.6%
same,inhibition,[2],78.1%
same,inhibition,[3],88.8%
same,inhibition,[4],90.4%
same,activity,[7],77.3%
same,activity,[8],73.5%
CCCC(=O)N1CCCC(c2cc(C(=O)Nc3ccccc3)no2)C1 (configuration not stated),inhibition,[1],85.5%
same,inhibition,[2],90.8%
same,activity,[7],52.6%
same,activity,[8],37.5%
COc1ccc(Nc2nc(-c3ccccc3)nc3ccccc23)cc1S(=O)(=O)N1CCOCC1,inhibition,[1],61.7%
same,inhibition,[2],59.1%
same,inhibition,[5],97.7%
same,inhibition,[6],106%
same,activity,[7],33%
same,activity,[8],25.6%
COc1cc(/C=N/O)ccc1OCc1ccc(C(=O)O)cc1,inhibition,[1],88.6%
same,inhibition,[2],90.2%
same,inhibition,[3],92%
same,inhibition,[4],91.3%
same,activity,[7],72.7%
same,activity,[8],65.7%
